TSHR agonist: TSH receptor (human) agonism | P16473 | HEK293-CNG-TSHR cells (CNG channel as cAMP sensor), membrane potential dye, cAMP | Potency, µM (top dose mostly 57.1 µM), without a hit: at the top dose activation, hits mostly activators | actives 0.48% (n = 73,000); active = well fitted activation curve with a large enough effect in the main read-out, with a control signal flat, not every such curve was filed as active; inconclusive = small, poorly fitted or top-dose-only effect, or a change in a side signal; inactive = no such curve, though single readings can be large or run the other way; % of control where 0% means no effect;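 note: the control signal comes from parental cells without the receptor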
Target sequence (P16473 whole entry, looked up): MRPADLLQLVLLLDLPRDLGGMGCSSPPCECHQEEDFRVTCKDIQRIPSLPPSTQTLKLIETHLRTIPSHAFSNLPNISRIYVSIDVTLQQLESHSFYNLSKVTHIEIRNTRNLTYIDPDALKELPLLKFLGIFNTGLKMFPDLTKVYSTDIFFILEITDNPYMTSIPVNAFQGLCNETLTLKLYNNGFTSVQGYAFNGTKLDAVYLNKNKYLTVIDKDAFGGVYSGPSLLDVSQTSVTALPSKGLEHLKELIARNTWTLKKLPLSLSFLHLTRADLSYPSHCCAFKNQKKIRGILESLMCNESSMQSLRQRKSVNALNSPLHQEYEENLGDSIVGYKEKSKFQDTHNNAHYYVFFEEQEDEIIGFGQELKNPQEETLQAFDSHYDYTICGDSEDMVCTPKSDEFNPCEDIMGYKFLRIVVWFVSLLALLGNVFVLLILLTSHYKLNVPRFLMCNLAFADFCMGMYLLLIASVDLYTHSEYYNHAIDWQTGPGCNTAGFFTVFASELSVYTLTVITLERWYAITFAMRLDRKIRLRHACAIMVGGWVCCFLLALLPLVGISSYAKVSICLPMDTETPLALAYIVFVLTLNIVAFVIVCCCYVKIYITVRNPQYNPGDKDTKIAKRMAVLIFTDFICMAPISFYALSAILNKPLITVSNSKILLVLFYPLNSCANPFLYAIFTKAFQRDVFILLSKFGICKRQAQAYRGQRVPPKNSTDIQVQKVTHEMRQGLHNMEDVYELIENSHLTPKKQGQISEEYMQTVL
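cAMP rise detected as CNG-channel membrane depolarization by fluorescent dye (emission 590 nm), 30 min after compound, following 60 min dye loading containing 100 uM RO 20-1724 at room temperature. Cells: TSHR/CNG HEK 293, with parental CNG HEK 293 as control.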
Bst PK mod: alters activity of Bacillus stearothermophilus pyruvate kinase | actives 1.2% (n = 51,000) | Potency, µM | purified pyruvate kinase, luminescence ATP production; ribose 5-phosphate activator present at AC10; in the data active = potency below about 11 µM; inconclusive = mostly about 12 µM to 25 µM;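 the screen sought inhibitors and activators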;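 note: scaled between full activation by ribose 5 phosphate and full inhibition by luteolin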
HEK293 cAMP ctrl: raises cAMP in parental HEK293 cells, TSHR agonist counter-screen. parental HEK293 CNG cAMP sensor, membrane potential fluorescence. Potency, µM (top dose mostly 57.1 µM), for inactives: top-dose activation, hits mostly activators. actives 2.5% (n = 73,000). AID 938; note: % of control where 0% means no effect; nearly all actives have a fitted effect of over 55% in size
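Counterscreen for endogenous-receptor signalling: CNG-channel HEK 293 cells report cAMP rise by membrane depolarization. After 60 min dye equilibration with 100 uM RO 20-1724, compounds incubated 30 min before bottom-read fluorescence at 590 nm.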
Luciferase inh: firefly luciferase inhibition. P08659. purified firefly luciferase, luminescence, 8 min. Potency, µM (doses to about 57.1 µM), inactives show top-dose activity change, negative = inhibition, actives largely listed as inhibitors. actives 2.2% (n = 72,000). AID 411; note: % is set by controls: 0 for no effect and ±100 for the full control effect; nearly all actives have a fitted effect of over 40% in size
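Substrate buffer containing 10 uM ATP (pH 7.2 imidazole, Mg2+, KCl, detergent, BSA) is dispensed, compound pinned in, then luciferase/luciferin detector mix added. After 8 min at ambient temperature, light output is measured.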
Starred values were filed as active, the others as inactive; i = inactive; ? = inconclusive; . = no result given; ! = not confirmed by another sample; [ ] = another dose, or the depositor's remark. Sampled rows, rich in hits. Any-hit rate of the full collection: about 5.2%. Unless noted, calls come from the whole dose curve; as a rule, active = well fitted curve in the direction sought with a large enough effect; inconclusive = small, poorly fitted or top-dose-only effect, or another doubt; inactive = no such curve, though single readings can be large; an effect the other way counts as inactive or inconclusive. Potency is the fitted concentration of half-maximal effect.

SMILES	TSHR agonist	Bst PK mod	HEK293 cAMP ctrl	Luciferase inh
COc1ccc2c(c1OC)C(=O)O[C@H]2[C@H]1c2cc3c(cc2CCN1C)OCO3	?	.	13µM*!	2%[11.4 µM]
c1ccc2c(CCNC3=NCCC3)c[nH]c2c1	-3%	>57	-3%	4%
O=C1CCCN1CC#CCN1CCCC1	10%	.	29%	25µM*!
CC1=NN=C(c2ccc(N)cc2)c2cc3c(cc2C1)OCO3	4%	.	4%	2µM*!
COC(=O)Cc1cc(=O)n(-c2ccccc2)[nH]1	?	>57	-39%	0%
CC1N(P(=O)(c2ccccc2)c2ccccc2)CC(O)(c2ccccc2)CC12CC2 (stereo not drawn)	?	.	16µM*	.
CCCCn1c(C)c(C(=O)O)c2cc(OC)ccc21	8%	>57	18%	0%
C[C@@H](Cc1cccc(C(F)(F)F)c1)NCCCc1ccccc1	?	.	40µM*	3%
Cc1nn(CCC#N)c2c1P(=S)(N1CCCC1)OC(c1ccc(F)cc1)=N2 (stereo not drawn)	16µM*	>57	27%	-1%
COc1ccc2c(c[n+](C)c3c4cc5c(cc4ccc23)OCO5)c1OC	?	.	-35%	32µM*
CCNC(=O)[C@@H]1O[C@@H](n2cnc3c(N)ncnc32)[C@H](O)[C@H]1O	?	.	0.16µM*	-2%
O=C(Nc1ccncc1)c1c(O)c2ccccc2n(Cc2ccccc2)c1=O	.	>26	.	2%[25.5 µM]
COc1cccc(-n2c(C)nc3ccccc3c2=O)c1	.	>26	.	1%[25.5 µM]
CN(C)Cc1c[nH]c2ccccc12	16µM*!	.	-1%	-1%[11.4 µM]
CN1CCN(c2ccc3nc(-c4ccc5nc(-c6ccc(O)cc6)[nH]c5c4)[nH]c3c2)CC1	3%[11.4 µM]	.	6%[11.4 µM]	4µM*
c1ccc(CCn2nnnc2CN2CCC(n3nnc4ccccc43)CC2)cc1	7%	>57	18%	3%
CN(C)c1ccc2c(c1)N=C(c1ccco1)OP2(=S)N1CCOCC1 (stereo not drawn)	16µM*	>57	25%	-4%
COc1cc2cc(c1Cl)N(C)C(=O)C[C@H](OC(=O)C(C)C)[C@]1(C)O[C@@H]1[C@@H](C)[C@H]1C[C@](O)(NC(=O)O1)[C@@H](OC)/C=C\C=C(\C)C2	?	.	1µM*	3%[11.4 µM]
O=S1(=O)CC2(N3CCOCC3)CCCCC21 (stereo not drawn)	0%	.	2%	-2%
COc1ccc(OCC(=O)N2CCN(CC3CC4C=CC3C4)CC2)cc1 (stereo not drawn)	2%	>57	16%	0%
CC(=NCCN1CCCCC1)c1c(O)n(Cc2ccccc2)c(=O)[nH]c1=O	4%	>57	7%	4%
O=C(Nc1cccnc1)c1c(O)c2c(n(Cc3ccccc3)c1=O)CCCC2	?	>57	13µM*	-2%
CCOC(=O)c1c(C)n(CCN2CCN(C)CC2)c2ccc(OC)cc12	8%	>57	7%	-2%
COc1ccc(N)cc1	2%	.	20%	.
Cc1ccc(C2N(c3cc(C)on3)C(=O)C3CCCN32)cc1 (stereo not drawn)	7%	>57	13%	-2%
SMILES	TSHR agonist	Bst PK mod	HEK293 cAMP ctrl	Luciferase inh
O=C1NCCN2CCCC12 (stereo not drawn)	.	>26	.	2%[25.5 µM]
CC(=O)c1c(C)nc2ccccc2c1N	1%	2.5*	-7%	3.2µM*
O=C(Nc1ccccc1)N1CC[C@@]2(CCCN(C(=O)Oc3ccccc3)C2)C1	?	.	?	1%[11.4 µM]
CCOC(=O)c1c(C)n(Cc2ccco2)c2ccc(OC)cc12	?	.	25µM*	-2%
CC(NS(=O)(=O)c1ccc(CCC(=O)N2CCN(C)CC2)cc1)c1ccccc1 (stereo not drawn)	?	>57	4µM*	5%
COC(=O)[C@@H]1C[C@@]1(C)[C@@H](NP(=O)(c1ccccc1)c1ccccc1)c1ccccc1	?	.	1.3µM*	.
CCCC/C=C/[C@@H](NP(=O)(c1ccccc1)c1ccccc1)c1ccccc1OC	?	.	2µM*	.
CCCC/C(C)=C/[C@@H](NP(=O)(c1ccccc1)c1ccccc1)c1ccccc1	?	.	16µM*	.
CCN(CC)C(=O)N[C@@H]1C=C2c3cccc4[nH]cc(c34)C[C@@H]2N(C)C1	?	.	16µM*!	2%
Nc1ccc(C2(c3ccc(N)cc3)CN3CCC2CC3)cc1	.	>26	.	-1%[25.5 µM]
CC(C)(C)n1c(O)c(C=Nc2ccc3c(c2)CCC3)c(=O)[nH]c1=O	?	>57	25µM*	1%
O=[N+]([O-])c1ccccc1-c1ccccc1	-5%	.	15%	.
COc1ccc(P2(=O)Nc3ccccc3N2)cc1	-18%	.	3%	6.3µM*
CCN(CC)CCCN=Cc1c(O)n(Cc2ccc(F)cc2)c(=O)[nH]c1=O	6%	.	6%	13µM*
Cc1cc(S(=O)(=O)NCC(C)C)ccc1OCC(=O)N1CCN(Cc2ccccc2)CC1	19%	>57	5%	3%
CCCCCP(=O)(O)c1ccccc1	0%	.	6%	2%
Cc1nc2ncnn2c(C)c1CCC(=O)N1CCC2(CC1)OCCO2	4%	>57	22%	1%
COc1ccc2c(c1)c(CCN1CCOCC1)c(C)n2C(=O)c1cccc(Cl)c1Cl	?	.	10µM*	.
COC(=O)[C@@H]1[C@@H](O)[C@@]2(O)c3c(OC)cc(OC)cc3O[C@@]2(c2ccc(OC)cc2)[C@H]1c1ccccc1	-4%[11.4 µM]	.	-4%[11.4 µM]	2%[11.4 µM]
NC(=O)C1(N2CCCCC2)CCN(Cc2ccccc2)CC1	?	>57	?	-1%
O=C(CSc1nnc2c3c4c(sc3ncn12)CCCC4)NCc1ccco1	?	>57	13µM*	0%
COc1ccc(C2=NCC(=O)N(CC(=O)NCc3ccco3)c3sc4c(c32)CCCC4)cc1OC	.	>57	12%	-2%
COc1ccccc1N1CCN(Cc2c(F)cccc2Cl)CC1	-1%[11.4 µM]	.	-1%[11.4 µM]	1%
CCCCCCn1c(=O)c(C(=O)Nc2ccncc2)c(O)c2ccccc21	13%	.	-1%	0%
O=C(Oc1ccc2ccccc2c1Cl)N1CCCC1	-10%	.	8%	16µM*
SMILES	TSHR agonist	Bst PK mod	HEK293 cAMP ctrl	Luciferase inh
CN1[C@@H](C[C@@H](O)c2ccccc2)CCC[C@@H]1C[C@H](O)c1ccccc1	10%[25.6 µM]	.	17%[25.6 µM]	6%[25.5 µM]
Cc1cccc(CN(C)C)c1OC(=O)N(C)C	?	>57	-55%	3%
CCCC[C@@H]1C[C@H]1C(NP(=O)(c1ccccc1)c1ccccc1)c1ccc(Cl)cc1 (stereo partly drawn)	?	.	2.5µM*	.
CN1C[C@H](CO)C=C2c3cccc4[nH]cc(c34)C[C@@H]21	-17%[25.6 µM]	.	-9%[25.6 µM]	3%[25.5 µM]
O=c1c2ccccc2[se]n1-c1ccccc1	-14%[25.6 µM]	i	-8%[25.6 µM]	16µM*
O=C(c1cc2cc3ccc(Cl)cc3nc2o1)N1CCC2(CC1)OCCO2	2%	.	-1%	-2%
N#CC(Br)Br	?	.	8%	.
Cc1ccc2cccc(OC(=O)N3CCCC3)c2n1	10%	?	1%	1%
Cc1ccc2nc3c(cc2c1)CC1(C(=O)N(C)C(=O)N(C)C1=O)C1CCCCN31 (stereo not drawn)	-4%	?	8%	6.3µM*
CCCCn1c(O)c(C(CC)=Nc2ccc3c(c2)CCC3)c(=O)[nH]c1=O	?	>57	?	1%

Screens (PubChem BioAssay)
